Measurements published in PubChem BioAssay AID1159580 (chemical genetic matrix, 2015).
The whole screen tested about 5,500 compounds, of which about 2,000 (36%) were called active. Roughly 18% stayed inconclusive and do not appear here. Cut-off read from the data, not from the text of the source: active = normalized growth mostly below about 0.91 (no sharp cut-off); inconclusive = no clear call, values can overlap the other calls; inactive = mostly above about 0.92. The list shows a part of the results.

Assay: chemical genetic growth profiling, strain panel (AID 1159580);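 note: tested at 20 µM; growth read once vehicle control cultures reached saturation at 30 °C; 1 = growth at the plate median or of vehicle wells; lower values mean less growth of the strain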
Conditions: growth OD

Measured: normalized growth

CCCCCCCCCc1ccc(O)cc1
inactive: S. cerevisiae deletion strains, locus YKL068W, hits give low values 0.964 | S. cerevisiae deletion strains, locus YOL012C, strain htz1 0.624 | S. cerevisiae deletion strains, locus YPR141C, strain kar3, hits give low values 0.992
active: S. cerevisiae deletion strains, locus YJR075W, strain HOC1, hits give low values 0.256 | S. cerevisiae deletion strains, locus YKL009W, strain mrt4, hits give low values 0.616 | S. cerevisiae deletion strains, locus YKL085W, strain MDH1 (second series), hits give low values 0.311 | S. cerevisiae deletion strains, locus YKL085W, strain MDH1, hits give low values 0.311 | S. cerevisiae deletion strains, locus YKL160W, strain elf1, hits give low values 0.0913 | S. cerevisiae deletion strains, locus YKL190W, strain CNB1, hits give low values 0.139 | S. cerevisiae deletion strains, locus YKR001C, strain vps1, hits give low values 0.352 | S. cerevisiae deletion strains, locus YKR026C, strain gcn3, hits give low values 0.0658 | S. cerevisiae deletion strains, locus YKR091W, strain srl3, hits give low values 0.0785 | S. cerevisiae deletion strains, locus YLL001W, strain dnm1, hits give low values 0.0778 | S. cerevisiae deletion strains, locus YLL026W, hits give low values 0.0571 | S. cerevisiae deletion strains, locus YLL041C, strain sdh2, hits give low values 0.0651 | S. cerevisiae deletion strains, locus YLR027C, strain aat2, hits give low values 0.0531 | S. cerevisiae deletion strains, locus YLR039C, strain RIC1, hits give low values 0.106 | S. cerevisiae deletion strains, locus YLR058C, strain SHM2, hits give low values 0.136 | S. cerevisiae deletion strains, locus YLR102C, strain apc9, hits give low values 0.901 | S. cerevisiae deletion strains, locus YLR113W, strain HOG1, hits give low values 0.117 | S. cerevisiae deletion strains, locus YLR221C, strain rsa3, hits give low values 0.0526 | S. cerevisiae deletion strains, locus YLR258W, strain gsy2, hits give low values 0.062 | S. cerevisiae deletion strains, locus YLR262C, strain YPT6 (second series), hits give low values 0.0891 | S. cerevisiae deletion strains, locus YLR262C, strain YPT6, hits give low values 0.139 | S. cerevisiae deletion strains, locus YLR268W, strain sec22, hits give low values 0.74 | S. cerevisiae deletion strains, locus YLR320W, strain mms22, hits give low values 0.071 | S. cerevisiae deletion strains, locus YLR330W, strain CHS5, hits give low values 0.321 | S. cerevisiae deletion strains, locus YLR342W, strain FKS1 (second series), hits give low values 0.102 | S. cerevisiae deletion strains, locus YLR342W, strain FKS1, hits give low values 0.0664 | S. cerevisiae deletion strains, locus YLR357W, strain rsc2, hits give low values 0.148 | S. cerevisiae deletion strains, locus YLR370C, strain arc18, hits give low values 0.0667 | S. cerevisiae deletion strains, locus YLR371W, strain rom2, hits give low values 0.622 | S. cerevisiae deletion strains, locus YLR384C, strain iki3, hits give low values 0.0786 | S. cerevisiae deletion strains, locus YLR418C, strain cdc73, hits give low values 0.323 | S. cerevisiae deletion strains, locus YML016C, strain PPZ1, hits give low values 0.191 | S. cerevisiae deletion strains, locus YML032C, strain rad52, hits give low values 0.497 | S. cerevisiae deletion strains, locus YML120C, strain ndi1, hits give low values 0.0538 | S. cerevisiae deletion strains, locus YML124C, strain tub3, hits give low values 0.908 | S. cerevisiae deletion strains, locus YMR058W, strain fet3, hits give low values 0.0622 | S. cerevisiae deletion strains, locus YMR078C, strain ctf18, hits give low values 0.611 | S. cerevisiae deletion strains, locus YMR125W, strain sto1, hits give low values 0.0742 | S. cerevisiae deletion strains, locus YMR129W, hits give low values 0.0704 | S. cerevisiae deletion strains, locus YMR205C, strain PFK2, hits give low values 0.0794 | S. cerevisiae deletion strains, locus YMR223W, strain ubp8, hits give low values 0.558 | S. cerevisiae deletion strains, locus YMR231W, strain pep5, hits give low values 0.0903 | S. cerevisiae deletion strains, locus YMR263W, strain SAP30, hits give low values 0.099 | S. cerevisiae deletion strains, locus YMR307W, strain GAS1, hits give low values 0.121 | S. cerevisiae deletion strains, locus YNL067W, strain RPL9B, hits give low values 0.254 | S. cerevisiae deletion strains, locus YNL071W, strain lat1, hits give low values 0.0615 | S. cerevisiae deletion strains, locus YNL128W, strain TEP1, hits give low values 0.119 | S. cerevisiae deletion strains, locus YNL153C, strain GIM3, hits give low values 0.117 | S. cerevisiae deletion strains, locus YNL183C, strain NPR1, hits give low values 0.00185 | S. cerevisiae deletion strains, locus YNL209W, strain ssb2, hits give low values 0.0648 | S. cerevisiae deletion strains, locus YNL233W, strain BNI4, hits give low values 0.0815 | S. cerevisiae deletion strains, locus YNL248C, strain rpa49, hits give low values 0.076 | S. cerevisiae deletion strains, locus YNL250W, strain rad50, hits give low values 0.734 | S. cerevisiae deletion strains, locus YNL271C, strain bni1, hits give low values 0.749 | S. cerevisiae deletion strains, locus YNL298W, strain CLA4, hits give low values 0.437 | S. cerevisiae deletion strains, locus YNL307C, strain MCK1, hits give low values 0.292 | S. cerevisiae deletion strains, locus YNL322C, strain KRE1 (second series), hits give low values 0.11 | S. cerevisiae deletion strains, locus YNL322C, strain KRE1, hits give low values 0.167 | S. cerevisiae deletion strains, locus YNR049C, strain mso1, hits give low values 0.0733 | S. cerevisiae deletion strains, locus YNR052C, strain pop2, hits give low values 0.538 | S. cerevisiae deletion strains, locus YOL006C, strain TOP1, hits give low values 0.217 | S. cerevisiae deletion strains, locus YOL147C, strain pex11, hits give low values 0.444 | S. cerevisiae deletion strains, locus YOR001W, strain rrp6, hits give low values 0.0626 | S. cerevisiae deletion strains, locus YOR061W, strain CKA2, hits give low values 0.102 | S. cerevisiae deletion strains, locus YOR069W, strain VPS5, hits give low values 0.217 | S. cerevisiae deletion strains, locus YOR070C, strain gyp1, hits give low values 0.063 | S. cerevisiae deletion strains, locus YOR080W, strain dia2, hits give low values 0.0669 | S. cerevisiae deletion strains, locus YOR083W, strain WHI5, hits give low values 0.0608 | S. cerevisiae deletion strains, locus YOR106W, strain vam3, hits give low values 0.0604 | S. cerevisiae deletion strains, locus YOR136W, strain idh2, hits give low values 0.758 | S. cerevisiae deletion strains, locus YOR144C, strain elg1, hits give low values 0.553 | S. cerevisiae deletion strains, locus YOR184W, strain ser1, hits give low values 0.506 | S. cerevisiae deletion strains, locus YOR231W, strain MKK1, hits give low values 0.101 | S. cerevisiae deletion strains, locus YOR265W, strain rbl2, hits give low values 0.0564 | S. cerevisiae deletion strains, locus YOR270C, strain vph1, hits give low values 0.102 | S. cerevisiae deletion strains, locus YOR290C, strain snf2, hits give low values 0.0652 | S. cerevisiae deletion strains, locus YOR316C, strain cot1, hits give low values 0.799 | S. cerevisiae deletion strains, locus YPL051W, strain arl3, hits give low values 0.0626 | S. cerevisiae deletion strains, locus YPL055C, strain LGE1, hits give low values 0.1 | S. cerevisiae deletion strains, locus YPL078C, strain atp4, hits give low values 0.0621 | S. cerevisiae deletion strains, locus YPL106C, strain sse1, hits give low values 0.0816 | S. cerevisiae deletion strains, locus YPL240C, strain hsp82, hits give low values 0.0552 | S. cerevisiae deletion strains, locus YPL241C, strain CIN2, hits give low values 0.219 | S. cerevisiae deletion strains, locus YPL256C, strain CLN2, hits give low values 0.109 | S. cerevisiae deletion strains, locus YPR119W, strain clb2, hits give low values 0.67 | S. cerevisiae deletion strains, locus YPR163C, strain tif3, hits give low values 0.86 | S. cerevisiae deletion strains, locus YPR167C, strain met16, hits give low values 0.655 | S. cerevisiae deletion strains, strain wtn01, hits give low values 0.813 | S. cerevisiae strains, strain wild type, hits give low values 0.112
